Bioassay records as filed in PubChem BioAssay.
HPGD block: blocks human HPGD enzyme activity; purified HPGD, NADH fluorescence kinetic, PGE2 substrate; Potency, µM, inactives show top-dose activity change, negative = inhibition, hits mostly inhibitors; AID 894; actives 4.3% (n = 150,000); P15428; active means well fitted inhibition curve with a large enough effect, not every such curve was filed as active; inconclusive means small, poorly fitted or top-dose-only effect, or another doubt; inactive means no such curve, though single readings can be large or run the other way; further: potency means the concentration at half of the fitted maximal effect
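NADH formation kinetics: reaction with 30 uM PGE2 and 1 mM NAD+ (final), 20 nM enzyme, Tris-HCl pH 8 with Tween 20, after 15 min compound preincubation at room temperature. Fluorescence change, last versus first of five reads.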
ALDH1A1 block: inhibitors of human aldehyde dehydrogenase 1A1; P00352; Purified ALDH1A1, NADH fluorescence, propionaldehyde substrate; Potency, µM (top dose mostly 75.3 µM), inactives show top-dose activity, negative = inhibition, actives largely listed as inhibitors; actives 7.3% (n = 220,000); AID 1030; active means well fitted inhibition curve with a large enough effect, not every such curve was filed as active; inconclusive means small, poorly fitted or top-dose-only effect, or another doubt; inactive means no such curve, though single readings can be large or run the other way;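 further: potency means the concentration at half of the fitted maximal effect; plate controls were no enzyme wells and a reference inhibitor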
IMPase Li inh: IMPase inhibition in cells with lithium potentiation; CHO-M1 cells, IP1 TR-FRET (IP-One), carbachol + lithium; AID 1457; Potency, µM (top dose mostly 59.4 µM), inactives show at the top dose activity, negative = IMPase inhibition, usual class: inhibitors; actives 0.35% (n = 210,000);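 further: IP1 builds up when IMPase is blocked and the TR-FRET signal falls; potency means the concentration at half of the fitted maximal effect; plate controls were basal vehicle for no effect and high inhibitor control for full effect; nearly all actives have a fitted effect of over 50% in size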
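CHO-M1, 2000 cells/well, 16–30 h culture; cpd + low Li+, 30 min 37C; lysis with d2-IP1/Eu-anti-IP1 Ab, 10 min RT; TR-FRET 665/620 ratio and 620 channel; AC50 via Hill.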
PNC inhibitor: perinucleolar compartment assembly inhibition; PC3M PTB-GFP, PNC prevalence imaging, 16 h; active compounds read low; activity change (PNC), negative = inhibition, % at 10 µM; actives 3.1% (n = 140,000);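 active means readout at or below -70, meaning at least 70% loss of cells showing the perinucleolar compartment, a nuclear body marking cancer cells; inconclusive means readout between -30 and a set limit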;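 further: plate controls were DMSO wells for no effect and camptothecin positive control wells for full effect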
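Compounds are pinned in duplicate onto adhered PC3M cells stably expressing GFP-tagged PTB and incubated 16 h at 37 C. Cells are then fixed, nuclei stained with Hoechst, and PNC-positive cells counted.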
ALOX12 inhib: blocks human 12-lipoxygenase activity; P18054; purified 12-hLO, xylenol orange hydroperoxide absorbance; Potency, µM (series often up to 57.1 µM), for the others: at the highest dose activity change, negative = inhibition, most hits filed as inhibitors; actives 0.12% (n = 150,000); AID 1452; further: potency means the concentration at half of the fitted maximal effect; nearly all actives have a fitted effect of over 55% in size
Target sequence (P18054 whole entry, looked up): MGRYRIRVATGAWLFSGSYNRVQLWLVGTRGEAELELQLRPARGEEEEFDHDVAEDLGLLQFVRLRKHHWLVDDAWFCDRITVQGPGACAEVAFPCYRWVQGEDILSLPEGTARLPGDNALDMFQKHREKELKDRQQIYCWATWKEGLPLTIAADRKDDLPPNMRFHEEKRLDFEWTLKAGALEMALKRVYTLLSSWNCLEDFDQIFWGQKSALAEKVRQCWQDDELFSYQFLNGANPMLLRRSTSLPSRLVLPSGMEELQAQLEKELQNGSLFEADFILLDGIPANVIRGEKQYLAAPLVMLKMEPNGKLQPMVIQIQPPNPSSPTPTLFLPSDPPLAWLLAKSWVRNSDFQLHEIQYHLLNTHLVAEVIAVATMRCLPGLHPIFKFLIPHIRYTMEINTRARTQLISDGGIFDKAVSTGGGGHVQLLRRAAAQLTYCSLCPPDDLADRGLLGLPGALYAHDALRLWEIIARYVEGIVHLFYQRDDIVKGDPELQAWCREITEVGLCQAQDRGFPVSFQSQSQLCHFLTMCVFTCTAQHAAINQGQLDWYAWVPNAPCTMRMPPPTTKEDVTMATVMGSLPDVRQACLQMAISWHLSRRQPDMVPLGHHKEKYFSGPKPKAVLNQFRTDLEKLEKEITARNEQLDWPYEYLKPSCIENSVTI
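Xylenol orange chromogenic assay: hydroperoxide from 12hLO oxidises Fe(II), giving red-shifted Fe(III)-XO absorbance. Conditions: 150 nM enzyme, 40 uM arachidonic acid, 25 mM Hepes pH 7.0, 0.01% Triton X-100, 30 min, room temperature.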
IMPase inh: membrane-permeable compound that blocks inositol monophosphatase; P97697; inhibition (IP1 accumulation), % at 46.1 µM; CHO-M1 cells, IP1 accumulation, HTRF TR-FRET ratio; 120,000 tested, under 10 active; active means well fitted curve in the direction sought with a large enough effect in the signal ratio, not every such curve was filed as active; inconclusive means small, poorly fitted or top-dose-only effect, or a change in a side signal; inactive means no such curve, though single readings can be large or run the other way; the % refers to the signal ratio;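 further: cells stimulated with carbachol in lithium chloride buffer; plate controls were DMSO basal wells for no effect and reference inhibitor wells for full effect; higher means more IMPase inhibition seen as more IP1 and lower FRET ratio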
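Seeded CHO-M1 cells were dosed with compound at up to 46 uM, stimulated with carbachol for 30 min, then lysed in IP-One detection reagents. Higher IP1 lowers the TR-FRET signal.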
Numbers without * were called inactive; ? = inconclusive; nt = no result given; [ ] = dose if it differs, or a comment. Compounds with a hit are over-represented: about 11% of the library has one in this group of screens. Unless noted, the call rests on the fitted dose curve; in most records, active means well fitted curve in the direction sought with a large enough effect; inconclusive means small, poorly fitted or top-dose-only effect, or another doubt; inactive means no such curve, though single readings can be large; an effect the other way counts as inactive or inconclusive. Unless noted, on the % scale 0 is the no-effect control and ±100 the full control effect.

SMILES | HPGD block | ALDH1A1 block | IMPase Li inh | PNC inhibitor | ALOX12 inhib | IMPase inh
C=CCOC(=O)C1=C[C@@H](C2CCCCC2)C[C@@H](OCc2ccc(CO)cc2)O1 | nt | 1µM* | 11% | nt | nt | nt
CC(C)(C)NC(=S)N/N=C/c1c(Cl)cccc1Cl | nt | 7% | nt | nt | nt | nt
COCCNC(=O)C(=O)NCC1OCCCN1S(=O)(=O)c1cccs1 (centres undefined) | -9% | 18µM* | -5% | 3 | 0% | nt
Cc1ccc(NC(=O)COC(=O)c2cc(Cl)cc(Cl)c2)c(Br)c1 | -6% | 15% | -2% | -21 | -2% | nt
Clc1ccc(C2CC(c3ccco3)n3ncnc3N2)cc1Cl (centres undefined) | -3% | 32µM* | 8% | 0 | -5% | 18
CCOc1ccc(S(=O)(=O)N(C(=O)c2ccncc2)c2ccc3oc(C)c(C(=O)OC)c3c2)cc1 | nt | nt | nt | nt | nt | 13
COc1cc(NC(=O)c2ccc(Cl)cc2)c(OC)cc1NC(=O)CN1CCCCC1 | nt | ? | 14% | nt | nt | nt
COc1cc(/C=N/NC(N)=S)ccc1OCC(=O)Nc1ccc(C)cc1 | -8% | 25µM* | -5% | 38 | 1% | 3
CCN(Cc1ccccc1)C(=O)CS(=O)(=O)c1ccccc1 | nt | 0% | -5% | nt | nt | nt
Cc1[nH]c2c(Cl)cccc2c1CCNC(=O)C1CCCCC1C(=O)OCC(F)(F)F (centres undefined) | -4% | ? | 14% | -119* | -4% | -2
CCN1CCN(C(=O)c2cc3c(=O)n(C)c4ccccc4c3n2C)CC1 | -8% | ? | 48%[38.3 µM] | -19 | 1% | -9
COc1ccc2[nH]cc(CCNc3cc(-c4ccc(C(=O)N(C)C)cc4)ncn3)c2c1 | nt | -3% | 1% | nt | nt | nt
CCC[C@@H]1C[C@@]1(CCC)C(NP(=O)(c1ccccc1)c1ccccc1)c1ccc(Cl)cc1 (some centres undefined) | -15% | -14% | 15% | nt | -11% | nt
CCOc1ccc(C2C(C(N)=O)=C(C)Nc3nc(-c4ccc(OC)cc4)nn32)cc1 (centres undefined) | nt | nt | nt | nt | nt | -1
O=C(Cc1cccs1)NCc1cccs1 | 16µM* | ? | 9%[38.3 µM] | ? | -1% | -15
COC(=O)[C@@]1(Cc2ccc(OC)cc2)[C@H]2c3cc(C(=O)N4CCCC4)n(CCc4ccc(O)c(OC)c4)c3C[C@H]2CN1C(=O)c1ccccc1 | -5% | 0% | -1% | nt | -22% | nt
COc1ccc(NC(=O)c2ccc3c(=O)n(Cc4ccco4)c(=S)[nH]c3c2)c(OC)c1 | -8% | 0.89µM* | -2%[38.3 µM] | -4 | -1% | -5
CCN1CCCC1CN(Cc1cc2cc(C)cc(C)c2[nH]c1=O)C(=O)Nc1ccccc1OC (centres undefined) | -17% | ? | -6%[38.3 µM] | 47 | -2% | 6
COc1ccc(N2CCC(CNC(=O)Nc3ccc(C)c(C)c3)C2)cc1 (centres undefined) | -2% | ? | 11% | 18 | -19% | nt
COc1ccccc1Nc1nc2nonc2nc1N1CCCCC1C (centres undefined) | -16% | 5% | 5% | 43 | -1% | nt
CC(C)=CC(=O)OCC(=O)Nc1cc([N+](=O)[O-])ccc1F | -4% | 8% | 6% | 1 | 2% | -2
COc1cccc(=O)c2c(C)n(-c3cc(C)cc(C)c3)c(C)c12 | 28µM* | -5% | 11%[38.3 µM] | 66 | -23% | 6
COC(=O)/C=C\c1cc(O)ccc1O | 2.2µM* | ? | 26% | nt | -9% | 8
O=C(CCl)N(c1ccc(Cl)cc1)c1c[nH]c2ccccc12 | -24% | 7.1µM* | 40%[38.3 µM] | 27 | -5% | -7
COCc1ccc([C@@H]2C[C@H]3CN(Cc4cccnc4)C(=O)[C@]34CCCN24)o1 | nt | 1% | 10% | nt | nt | nt
SMILES | HPGD block | ALDH1A1 block | IMPase Li inh | PNC inhibitor | ALOX12 inhib | IMPase inh
CCSc1nnc(NC(=O)CC)s1 | -8% | 4% | -2%[38.3 µM] | -13 | -2% | 9
Cc1nc2ccccc2n1S(=O)(=O)c1ccc(Br)cc1 | -22% | 4% | 14% | -109* | -1% | nt
O=C(NC1CCCCCC1)c1ccc2c(=O)n3c(nc2c1)CCCCC3 | -16% | 10µM* | 12%[38.3 µM] | ? | -6% | -7
COc1ccc(N=NC2=C(O)CC(C)(C)CC2=O)c(OC)c1 | -13% | 0.28µM* | 0% | 11 | -1% | 10
O=C(c1cc2ncc(Br)cn2n1)N1CCN(C(=O)c2ccco2)CC1 | -23% | 25µM* | 3%[38.3 µM] | -15 | -6% | 4
O=C(C1CCCO1)N1CCN(c2c3c(nc4cc(-c5ccc(F)cc5)nn24)CCC3)CC1 (centres undefined) | ? | 22µM* | -1%[38.3 µM] | -23 | -5% | -2
COc1ccc(NC(=O)C=C(C)C)cc1Cl | 18µM* | -9% | -21%[38.3 µM] | 32 | -15% | 24
CCOc1ccc(NC(=O)CSc2nc3ccccc3c(=O)n2CCNC(C)=O)cc1 | -4% | -11% | 3%[38.3 µM] | -107* | -6% | -7
COc1ccc(NC(=O)N2CCCC3(CCN(C(=O)c4cnccn4)CC3)C2)cc1 | -2% | 4% | -13% | nt | 1% | nt
O=[N+]([O-])/C(C(Cl)=C(Cl)Cl)=C(/NC1CC1)Sc1ccccc1 | nt | 18µM* | -2% | nt | nt | nt
Cc1cc(/C=N/O)c(C)n1-c1cccc(Cl)c1 | nt | 14µM* | 22% | nt | nt | nt
CCOC(=O)c1ccc(N2C(=O)C3CC=C(C)CC3C2=O)cc1 (centres undefined) | -14% | ? | -5%[38.3 µM] | -19 | -2% | 6
O=c1c2c3c(sc2n(CCN2CCCC2)c(=O)n1Cc1ccco1)CCCCC3 | -10% | 5µM* | 24%[38.3 µM] | -6 | -6% | -11
c1ccc(-c2nnc(CSc3nc4ccccc4[nH]3)o2)cc1 | 28µM* | -8% | 1%[38.3 µM] | ? | 1% | 2
COCCCNC(=O)c1ccc2c(=O)n(Cc3ccc4c(c3)OCO4)c(=S)[nH]c2c1 | -19% | 6% | ? | 10 | -4% | -4
CC1Cc2cc(/C(O)=C3/C(=O)C(=O)N(CCCn4ccnc4)C3c3cccnc3)ccc2O1 (centres undefined) | -13% | -2% | 11µM* | 13 | 1% | -20
Cc1cc(N2CCCCC2)ccc1[N+](=O)[O-] | 22µM* | -1% | 6% | 30 | 13% | nt
CNc1c(NC(=O)c2ccc(OC)c(OC)c2)c(=O)oc2ccccc12 | nt | nt | nt | nt | nt | -4
O=C(/C=C/c1ccccc1)c1ccc(O)cc1 | -19% | -8% | 28% | nt | 0% | nt
CC1CN(C(=O)/C=C/c2ccc([N+](=O)[O-])s2)CC(C)O1 (centres undefined) | nt | ? | -3% | nt | nt | nt
C=C1C(c2ccc(C)cc2)=CCc2cc(C)cc(C)c21 | nt | ? | 13% | nt | nt | nt
COc1ccccc1N=CC1=C(O)CC(c2ccccc2)CC1=O (centres undefined) | -12% | ? | 4% | ? | 2% | 4
COc1ccc(NC(=O)NC(C)(C(F)(F)F)C(F)(F)F)cc1 | -2% | 10% | -1%[38.3 µM] | 32 | -5% | 0
CC(=O)N[C@@H](C=O)[C@@H](O)[C@H](O)[C@H](O)CO | -8% | 6% | -3% | nt | -2%[0.00818 µM] | nt
O=C(NCCCN1CCOCC1)c1sc2cc([N+](=O)[O-])ccc2c1Cl | nt | 7.9µM* | 6% | nt | nt | nt
